The full data set covers some 8,800 targets. This sample favours those with a hit. About 0.5% of all pairs of compound and target were hits. A number with no mark means an inactive call.
Tests used:
Test in all cases: log2 fold change, soluble protein after heating vs DMSO (PISA); higher = thermal stabilisation; K562 lysate, 10 uM; active = over 0.2 and 3.5 SD of the protein, either way, in both replicates (recomputed)
[1] = compound: C1=CC=C(C=C1)[C@H](COC2=CC3=C(C=C2)NC(=O)N3)NC(=O)C4=CC=CN(C4=O)CC5=CC(=C(C=C5)F)F
Method in brief: (§1)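 Pellets of K562 cells were dounce-homogenised in PBS pH 7.4 with 1 mM MgCl2, and the crude extract was held at 1 mg/mL protein for a 30 min treatment with 10 μM compound. Aliquots were heated for 3 min over 48°C-58°C and pooled before NP-40 was added to 0.5% at 4°C. The supernatant from 21,000xg for 90 min was quantified by TMTpro 16plex LC-MS/MS with channel sums equalised. Values are reported from duplicates as log-two fold change in thermal stability relative to solvent controls.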

[2] = compound: CC1=C(SC2=C1C(=N[C@H](C3=NN=C(N32)C)CC(=O)N)C4=CC=C(C=C4)Cl)C
Method in brief: as §1

[3] = compound: CC1=C2C(=CC=C1)N=C(N(C2=O)C3=CC=CC=C3C)CN4C=NC5=C(N=CN=C54)N
Method in brief: as §1

[4] = compound: Cc1sc2c(c1C)C(c1ccc(Cl)cc1)=N[C@@H](CC(=O)OC(C)(C)C)c1nnc(C)n1-2
Method in brief: as §1

[5] = compound: c1ccc([C@@H]2C[C@H]2NC2CCNCC2)cc1
Method in brief: as §1

Sequence of UniProt Q68E01 (Q68E01 whole entry, looked up): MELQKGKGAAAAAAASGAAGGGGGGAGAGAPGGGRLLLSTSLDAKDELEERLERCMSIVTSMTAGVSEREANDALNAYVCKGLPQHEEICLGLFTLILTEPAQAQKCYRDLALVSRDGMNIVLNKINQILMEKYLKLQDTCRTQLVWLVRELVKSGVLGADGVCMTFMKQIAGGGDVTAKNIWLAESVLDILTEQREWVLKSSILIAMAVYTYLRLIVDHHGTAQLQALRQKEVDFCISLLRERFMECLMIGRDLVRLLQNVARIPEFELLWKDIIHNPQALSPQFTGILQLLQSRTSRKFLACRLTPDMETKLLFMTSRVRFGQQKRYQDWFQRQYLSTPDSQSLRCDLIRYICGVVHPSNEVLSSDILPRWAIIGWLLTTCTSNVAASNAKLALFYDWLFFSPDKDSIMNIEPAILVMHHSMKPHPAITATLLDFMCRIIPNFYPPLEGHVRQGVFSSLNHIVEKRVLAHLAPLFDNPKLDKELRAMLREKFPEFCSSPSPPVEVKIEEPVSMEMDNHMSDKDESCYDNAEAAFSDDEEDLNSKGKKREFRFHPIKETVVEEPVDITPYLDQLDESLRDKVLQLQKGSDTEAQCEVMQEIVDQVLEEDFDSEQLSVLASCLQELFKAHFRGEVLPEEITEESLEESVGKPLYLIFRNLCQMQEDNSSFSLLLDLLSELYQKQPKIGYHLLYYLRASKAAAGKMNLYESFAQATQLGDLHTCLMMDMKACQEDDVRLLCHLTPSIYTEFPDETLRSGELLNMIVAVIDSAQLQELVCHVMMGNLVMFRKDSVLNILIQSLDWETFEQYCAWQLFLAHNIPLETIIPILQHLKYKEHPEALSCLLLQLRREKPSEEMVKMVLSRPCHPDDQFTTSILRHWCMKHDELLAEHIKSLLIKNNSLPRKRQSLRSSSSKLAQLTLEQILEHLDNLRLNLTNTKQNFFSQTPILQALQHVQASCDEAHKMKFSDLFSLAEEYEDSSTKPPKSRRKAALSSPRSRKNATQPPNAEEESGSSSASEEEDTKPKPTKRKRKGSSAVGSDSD
Sequence of UniProt Q9Y5Q9 (Q9Y5Q9 whole entry, looked up): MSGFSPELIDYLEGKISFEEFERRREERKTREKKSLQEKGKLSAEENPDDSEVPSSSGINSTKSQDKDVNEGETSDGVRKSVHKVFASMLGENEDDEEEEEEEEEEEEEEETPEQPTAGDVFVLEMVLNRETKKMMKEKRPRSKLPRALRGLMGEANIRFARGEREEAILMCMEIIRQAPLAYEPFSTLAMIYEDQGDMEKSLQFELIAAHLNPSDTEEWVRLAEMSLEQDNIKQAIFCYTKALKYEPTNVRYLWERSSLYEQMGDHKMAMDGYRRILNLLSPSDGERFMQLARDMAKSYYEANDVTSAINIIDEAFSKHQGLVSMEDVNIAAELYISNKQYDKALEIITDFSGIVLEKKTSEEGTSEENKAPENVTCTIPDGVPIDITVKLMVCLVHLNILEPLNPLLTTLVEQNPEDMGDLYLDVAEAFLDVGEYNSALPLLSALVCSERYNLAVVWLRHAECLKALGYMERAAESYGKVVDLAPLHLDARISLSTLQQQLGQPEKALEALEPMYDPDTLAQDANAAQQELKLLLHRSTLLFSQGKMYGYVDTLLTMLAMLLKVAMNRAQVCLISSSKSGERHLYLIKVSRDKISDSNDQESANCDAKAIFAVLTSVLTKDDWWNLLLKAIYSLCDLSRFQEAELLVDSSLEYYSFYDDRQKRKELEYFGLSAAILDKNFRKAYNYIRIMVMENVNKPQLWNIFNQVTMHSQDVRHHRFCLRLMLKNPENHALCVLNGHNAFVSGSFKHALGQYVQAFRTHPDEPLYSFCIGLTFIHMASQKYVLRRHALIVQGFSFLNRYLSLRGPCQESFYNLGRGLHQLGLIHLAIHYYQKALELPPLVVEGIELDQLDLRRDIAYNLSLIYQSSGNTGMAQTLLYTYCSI
Sequence of UniProt Q96A47 (Q96A47 whole entry, looked up): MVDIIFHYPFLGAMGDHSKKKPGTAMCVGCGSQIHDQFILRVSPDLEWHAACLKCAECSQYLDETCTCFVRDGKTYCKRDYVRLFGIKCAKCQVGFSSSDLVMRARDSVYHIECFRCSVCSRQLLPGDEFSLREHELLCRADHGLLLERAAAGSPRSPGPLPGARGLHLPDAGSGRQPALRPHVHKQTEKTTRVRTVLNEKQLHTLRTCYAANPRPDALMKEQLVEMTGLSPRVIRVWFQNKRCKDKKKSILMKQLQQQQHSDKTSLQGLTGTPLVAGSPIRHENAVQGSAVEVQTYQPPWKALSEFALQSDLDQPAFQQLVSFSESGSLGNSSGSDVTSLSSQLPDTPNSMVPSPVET
Sequence of UniProt Q96AB3 (Q96AB3 whole entry, looked up): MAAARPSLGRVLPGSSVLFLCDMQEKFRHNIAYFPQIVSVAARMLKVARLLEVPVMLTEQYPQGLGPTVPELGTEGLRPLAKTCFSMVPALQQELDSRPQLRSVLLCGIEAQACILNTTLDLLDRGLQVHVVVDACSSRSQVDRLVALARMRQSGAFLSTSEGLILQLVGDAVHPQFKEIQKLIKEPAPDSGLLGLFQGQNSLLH
Sequence of UniProt Q68CZ6 (Q68CZ6 whole entry, looked up): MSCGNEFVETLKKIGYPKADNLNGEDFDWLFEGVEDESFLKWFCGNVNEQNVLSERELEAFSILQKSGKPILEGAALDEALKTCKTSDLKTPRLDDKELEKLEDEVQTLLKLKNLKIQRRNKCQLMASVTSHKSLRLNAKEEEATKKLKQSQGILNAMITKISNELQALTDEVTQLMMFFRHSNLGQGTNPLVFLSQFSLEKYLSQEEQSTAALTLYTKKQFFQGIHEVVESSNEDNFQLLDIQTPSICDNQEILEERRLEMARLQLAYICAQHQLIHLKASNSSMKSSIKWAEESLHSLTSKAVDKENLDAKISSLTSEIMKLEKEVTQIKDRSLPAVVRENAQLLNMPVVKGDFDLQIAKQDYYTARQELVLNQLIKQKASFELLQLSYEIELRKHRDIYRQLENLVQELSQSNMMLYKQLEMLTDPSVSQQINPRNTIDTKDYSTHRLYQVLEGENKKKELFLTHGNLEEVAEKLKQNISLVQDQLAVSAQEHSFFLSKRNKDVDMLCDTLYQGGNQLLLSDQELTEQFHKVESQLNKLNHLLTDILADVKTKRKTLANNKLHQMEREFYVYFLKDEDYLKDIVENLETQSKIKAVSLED
Sequence of UniProt Q8IU81 (Q8IU81 whole entry, looked up): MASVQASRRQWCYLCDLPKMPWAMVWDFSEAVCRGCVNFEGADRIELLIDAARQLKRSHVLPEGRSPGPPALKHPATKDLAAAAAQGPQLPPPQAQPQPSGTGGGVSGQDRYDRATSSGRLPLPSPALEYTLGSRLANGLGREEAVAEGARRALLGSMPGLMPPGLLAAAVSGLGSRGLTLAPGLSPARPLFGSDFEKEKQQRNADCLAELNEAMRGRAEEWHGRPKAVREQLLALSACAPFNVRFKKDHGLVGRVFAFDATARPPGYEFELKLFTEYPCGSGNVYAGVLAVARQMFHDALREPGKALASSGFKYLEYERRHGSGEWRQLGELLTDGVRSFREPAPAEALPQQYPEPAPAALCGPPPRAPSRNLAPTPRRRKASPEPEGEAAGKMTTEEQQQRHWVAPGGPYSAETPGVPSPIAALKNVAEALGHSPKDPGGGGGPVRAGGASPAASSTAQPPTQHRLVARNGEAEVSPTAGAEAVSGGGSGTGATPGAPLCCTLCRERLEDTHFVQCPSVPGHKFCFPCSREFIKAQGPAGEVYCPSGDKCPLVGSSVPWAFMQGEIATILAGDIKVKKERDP
Sequence of UniProt P16278 (P16278 whole entry, looked up): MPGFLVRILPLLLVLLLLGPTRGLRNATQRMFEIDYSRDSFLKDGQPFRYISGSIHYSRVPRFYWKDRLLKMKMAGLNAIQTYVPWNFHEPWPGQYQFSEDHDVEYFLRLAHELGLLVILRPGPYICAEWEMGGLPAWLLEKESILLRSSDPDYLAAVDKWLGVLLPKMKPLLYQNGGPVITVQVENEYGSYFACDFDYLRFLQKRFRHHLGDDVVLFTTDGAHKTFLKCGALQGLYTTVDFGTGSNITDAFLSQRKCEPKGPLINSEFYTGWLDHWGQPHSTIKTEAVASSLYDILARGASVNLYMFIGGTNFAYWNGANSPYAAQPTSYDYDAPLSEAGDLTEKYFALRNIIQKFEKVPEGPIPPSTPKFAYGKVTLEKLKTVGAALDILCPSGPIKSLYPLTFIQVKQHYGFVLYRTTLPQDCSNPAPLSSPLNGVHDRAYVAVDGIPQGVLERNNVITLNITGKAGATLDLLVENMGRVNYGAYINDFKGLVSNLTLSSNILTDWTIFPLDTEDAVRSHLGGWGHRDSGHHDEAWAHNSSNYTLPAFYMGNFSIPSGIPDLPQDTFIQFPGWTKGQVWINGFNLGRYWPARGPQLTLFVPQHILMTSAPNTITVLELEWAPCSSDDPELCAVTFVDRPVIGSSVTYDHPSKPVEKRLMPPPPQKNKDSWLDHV
Sequence of UniProt Q9Y287 (Q9Y287 whole entry, looked up): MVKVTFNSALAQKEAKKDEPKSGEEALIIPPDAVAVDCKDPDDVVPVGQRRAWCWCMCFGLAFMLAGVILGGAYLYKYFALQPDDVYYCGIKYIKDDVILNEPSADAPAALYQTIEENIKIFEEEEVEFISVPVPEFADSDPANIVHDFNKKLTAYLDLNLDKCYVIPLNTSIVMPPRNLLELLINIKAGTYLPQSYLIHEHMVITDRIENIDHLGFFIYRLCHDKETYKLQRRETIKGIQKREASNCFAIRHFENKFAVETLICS
Sequence of UniProt Q9H0C8 (Q9H0C8 whole entry, looked up): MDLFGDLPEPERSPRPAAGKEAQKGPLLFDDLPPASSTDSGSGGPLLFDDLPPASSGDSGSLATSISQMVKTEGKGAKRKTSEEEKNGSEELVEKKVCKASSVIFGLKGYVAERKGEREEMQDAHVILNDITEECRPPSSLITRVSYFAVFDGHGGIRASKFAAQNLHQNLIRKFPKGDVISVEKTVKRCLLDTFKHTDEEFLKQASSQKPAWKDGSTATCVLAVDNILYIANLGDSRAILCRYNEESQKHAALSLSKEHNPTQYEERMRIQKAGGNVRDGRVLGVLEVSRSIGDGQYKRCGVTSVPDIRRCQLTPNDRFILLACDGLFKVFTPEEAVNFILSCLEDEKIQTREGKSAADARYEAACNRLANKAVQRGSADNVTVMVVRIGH

Row | Target | log2 fold change [1] | log2 fold change [2] | log2 fold change [3] | log2 fold change [4] | log2 fold change [5]
1 | HECTD3 (UniProt Q5T447) | -0.06 | 0.038 | 0.046 | 0.034 | 0.06
2 | GOLPH3 (UniProt Q9H4A6) | -0.067 | 0.018 | 0.022 | -0.089 | 0.008
3 | HARS (UniProt P12081) | 0.025 | 0.006 | 0.001 | 0.008 | 0.002
4 | IRF2BP1 (UniProt Q8IU81) | -0.048 | -0.013 | -0.043 | 0.017 | -0.045
5 | HERC2 (UniProt O95714) | 0.005 | -0.07 | -0.011 | 0.018 | -0.037
6 | ISOC2 (UniProt Q96AB3) | -0.014 | 0.035 | 0.085 | 0.03 | -0.031
7 | IRF2BPL (UniProt Q9H1B7) | 0.055 | -0.057 | 0 | 0.047 | -0.134
8 | GNL3 (UniProt Q9BVP2) | 0.018 | 0.087 | 0.006 | -0.023 | 0.041
9 | HNRNPDL (UniProt O14979) | 0.033 | 0.002 | 0 | 0.048 | -0.071
10 | INTS5 (UniProt Q6P9B9) | -0.086 | -0.034 | -0.019 | 0.015 | 0.127
11 | GLB1 (UniProt P16278) | 0.02 | 0.033 | 0.046 | 0.016 | -0.019
12 | HMGN5 (UniProt P82970) | 0.033 | 0.05 | -0.008 | -0.026 | 0.083
13 | GTF3C3 (UniProt Q9Y5Q9) | -0.018 | -0.019 | 0.03 | -0.052 | 0.032
14 | HNRNPUL2 (UniProt Q1KMD3) | 0.011 | 0.016 | 0.015 | 0.007 | 0.032
15 | HNRNPM (UniProt P52272) | -0.099 | 0.034 | 0.041 | -0.025 | 0.014
16 | HADHA (UniProt P40939) | 0.065 | -0.006 | 0.102 | 0.117 | -0.008
17 | IGF2BP2 (UniProt Q9Y6M1) | -0.041 | -0.004 | 0.012 | 0.022 | 0.008

Row | Target | log2 fold change [1] | log2 fold change [2] | log2 fold change [3] | log2 fold change [4] | log2 fold change [5]
18 | HDHD5 (UniProt Q9BXW7) | 0 | 0.071 | 0.032 | -0.05 | -0.012
19 | ILKAP (UniProt Q9H0C8) | -0.004 | -0.004 | -0.013 | 0.013 | 0.009
20 | INTS3 (UniProt Q68E01) | 0.017 | 0.063 | -0.043 | -0.06 | 0.074
21 | IRS2 (UniProt Q9Y4H2) | -0.091 | 0.246 |  | -0.129 | -0.354
22 | ITM2B (UniProt Q9Y287) | -0.019 | -0.032 | 0.43 (active) | 0.058 | -0.027
23 | GTPBP6 (UniProt O43824) |  |  | 0.385 | -0.439 | 0.118
24 | HAUS3 (UniProt Q68CZ6) | -0.035 | 0.023 | 0.051 | -0.032 | 0.064
25 | HECTD4 (UniProt J3KPF0) | -0.013 | 0.023 | 0.068 | -0.03 | 0.043
26 | HSPA14 (UniProt Q0VDF9) | 0 | 0.011 | -0.004 | 0.025 | 0.017
27 | HSPBAP1 (UniProt Q96EW2) | 0.069 | -0.022 |  | 0.065 | 0.006
28 | HSD17B10 (UniProt Q99714) | -0.006 | 0.062 | 0.03 | 0.022 | 0.003
29 | ISL2 (UniProt Q96A47) | 0.038 | 0.058 |  | -0.063 | 0.207
30 | ITGB1BP2 (UniProt Q9UKP3) |  |  | 0.116 | 0.083 | -0.029
31 | HNRNPM (UniProt M0R019) |  |  | -0.116 |  | 
32 | GPLD1 (UniProt P80108) |  |  |  | 0.209 | 
33 | KATNBL1 (UniProt Q9H079) |  |  | -0.111 | -0.012 | -0.071
34 | H3-3A (UniProt P84243) | 0.059 | 0.016 | 0.024 |  | -0.004

Reference: the supplement of paper PMC10849652
